# Data published in PubChem BioAssay (NCATS).
# Values joined by “and” are separate entries in the source; they are usually repeats but may differ in a detail not shown here. Identical values can stand only once. Results filed as inconclusive are left out. Active and inactive are the calls of the source. Calls come from the whole dose curve; as a rule, active = well fitted cell-killing curve with a large enough effect; inconclusive = small, poorly fitted or top-dose-only effect; inactive = flat fitted curve, though single readings scatter.
# Assay: Cellular viability qHTS for adrenocortical cancer (ACC) cell line SW-13 (AID 1963989); note: nearly all actives have a fitted effect of over 65% in size;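 for activity (max response): cells grown in serum-free medium with ITS supplement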
# Conditions: SW-13 ACC cells viability, CellTiter-Glo, 48 h; activity (max response): hits give low values
# Description: PI: Naris Nilubol, MD Surgical Oncology Program, National Cancer Institute (NCI) National Institute of Health (NIH), Bethesda, Maryland Adrenocortical cancer (ACC) is a rare malignancy with poor survival outcomes and few treatment options. Currently, mitotane is the only FDA-approved therapy for ACC. Although adjuvant radiation therapy is rarely utilized, it has the potential to improve survival in select cases. Through a quantitative high-throughput drug screen (qHTS), we identified auranofin (AF), a thioredoxin reductase (TXNRD) inhibitor, as a promising candidate drug. This study aims to evaluate whether AF can enhance the efficacy of radiation therapy in the treatment of ACC. Two human ACC cell lines, SW-13 and NCI-H295R, were screened using the National Center for Advancing Translational Sciences (NCATS) Pharmaceutical Collection (NPC) and the Mechanism Interrogation PlatE (MIPE) library (~4,991 compounds). CellTiter-Glo (Cat # G7570, Promega, Madison, WI) was utilized to measure cell viability. Described herein are the results of the corresponding viability assay.
# PROTOCOL TABLE (as described by Inglese J, Shamu CE and Guy RK. 2007) SEQUENCE No. (e.g., 1, 2, 3, etc.); […] (e.g., Cells, Incubation, Reagent, etc.); VALUE; DESCRIPTION. 1; Cells; 5 uL; white, solid-bottom, 1536-well tissue-culture treated plates. 2; Time; overnight culture at 37C with 5% CO2. 3; Compounds and control; 23 nL; Kalypsis pin tool (Wako USA) equipped with a 1536-well pin head to transfer to the assay plates. 4; Time; 48 hours; 37C with 5% CO2. 5; Reagent; 4 uL; CellTiter-Glo luminescent substrate mix. 6; Time; 20 min at room temperature. 7; Detection; Luminescence; ViewLux plate reader NOTES (numbers refer to Sequence numbers above) 1. SW13 cells were harvested from a T175 flask and resuspended in ITS-supplemented DMEM serum-free medium at a concentration of 300 000 cells/mL. Then 5 uL of resuspended cells were dispensed into each well of white, solid-bottom, 1536-well tissue-culture-treated plates using a multidrop combi dispenser. The plates were covered with stainless steel gasket lids. 2-3. The plates were cultured overnight at 37C with 5% CO2. Twenty-three nL of compounds (eight selected concentrations from the NPC / MIPE) or positive control (10 mM stock of bortezomib) in DMSO was transferred to each well of the assay plate using a pin tool (Kalypsys, San Diego, CA, USA). The final concentration of the compounds in the 5 uL assay volume ranged from 0.5 nM to 46 uM. 4-6. After 48 hours of incubation at 37C and 5% CO2, 4 uL of CellTilter-Glo luminescent substrate mix (Promega, Madison, WI, USA) was added to each well. Then the plates were incubated for 20 minutes at room temperature. 7. After incubation, luminescence was measured using a ViewLux plate reader (PerkinElmer, Waltham, MA, USA) with a clear filter was used to measure the number of metabolically competent cells. To determine compound activity in the qHTS assay, the titration-response data for each sample was plotted and modeled by a four-parameter logistic fit yielding IC50 and efficacy (maximal response) values. […] REFERENCES: Inglese J, Shamu CE and Guy RK, Reporting data from high throughput screening of small molecule libraries, Nature Chemical Biology, 2007, 3(8): 438-441. doi.org/10.1038/nchembio0807-438.
# % is set by controls: 0 for no effect and ±100 for the full control effect.
Structure (SMILES),activity (max response),Potency
Cc1cn2cc(C(=O)N(C)CCO)cc(N[C@@H]3CCOc4cccc(C)c43)c2n1,-15% (inactive),
CC1c2cccc(O)c2C(O)=C2C(=O)C3(O)C(O)=C(C(N)=O)C(=O)C(N(C)C)C3C(O)C21 (stereo not given),8.67% (inactive),
Cc1cn([C@@H]2C[C@@H](O)[C@H](CO)O2)c(=O)[nH]c1=O,-17.5% (inactive),
CCNC(=O)CCC/C=C\C[C@@H]1[C@@H](/C=C/C(O)CCc2ccccc2)[C@@H](O)C[C@@H]1O (stereo not given in full),-10.9% (inactive),
CCCc1nn(C)c2c(=O)[nH]c(-c3cc(S(=O)(=O)N4CCN(C)CC4)ccc3OCC)nc12,1.97% (inactive) and 1.26% (inactive),
C/C(=C\C(=O)Nc1ccccc1C(=O)O)c1ccc2ccccc2c1,,12.6 µM (active)
C[N+]12CCC(CC1)C(OC(=O)C(O)(c1ccccc1)c1ccccc1)C2 (stereo not given),-2.73% (inactive),
CCn1c(-c2nonc2N)nc2cncc(CNC3CCNCC3)c21,-7.16% (inactive),
COc1cc(C(=O)NC(N)=Nc2ccc(C)c(NC(=O)c3ccc(-c4ccccc4)cc3)c2)cc(OC)c1OC,,11.2 µM (active)
CN[C@H](CC(C)C)C(=O)N[C@H]1C(=O)N[C@@H](CC(N)=O)C(=O)N[C@H]2C(=O)N[C@H]3C(=O)N[C@H](C(=O)N[C@H](C(=O)O)c4cc(O)cc(O)c4-c4cc3ccc4O)[C@H](O)c3ccc(c(Cl)c3)Oc3cc2cc(c3O[C@@H]2O[C@H](CO)[C@@H](O)[C@H](O)[C@H]2O[C@H]2C[C@](C)(N)[C@H](O)[C@H](C)O2)Oc2ccc(cc2Cl)[C@H]1O,-12.5% (inactive),
CC(C)n1c(/C=C/[C@@H](O)C[C@@H](O)CC(=O)O)c(-c2ccc(F)cc2)c2ccccc21,5.25% (inactive),
NC[C@H]1O[C@H](O[C@H]2[C@H](O)[C@@H](O[C@H]3O[C@H](CO)[C@@H](O)[C@H](N)[C@H]3O)[C@H](N)C[C@@H]2N)[C@H](N)C[C@@H]1O,4.38% (inactive),
Nc1ccc(C(=O)NCC(=O)O)cc1,-9.96% (inactive),
NC(N)=NC(=O)Cc1c(Cl)cccc1Cl,-7.72% (inactive),
Nc1nc(=S)c2[nH]cnc2[nH]1,,3.26 µM (active) and 2.82 µM (active)
CC(=O)Nc1ccc(C(=O)O)cc1,11.7% (inactive),
CN1CCN(C(=O)[C@H]2[C@@H](C(=O)O)[C@H]3CC[C@@H]2O3)CC1,-7.83% (inactive),
CCn1cc(C(=O)O)c(=O)c2cc(F)c(N3CCNC(C)C3)c(F)c21 (stereo not given),-4.05% (inactive) and -10.4% (inactive),
NCC[C@H](O)C(=O)N[C@@H]1C[C@H](N)[C@@H](O[C@H]2O[C@H](CN)[C@@H](O)[C@H](O)[C@@H]2O)[C@H](O)[C@@H]1O[C@H]1O[C@H](CO)[C@@H](O)[C@H](N)[C@@H]1O,11.7% (inactive),
O=C(O)C[C@H]1CCc2c1[nH]c1ccc(OCc3ccc(C4CCCC4)c(C(F)(F)F)c3)cc21,5.55% (inactive),

Structure (SMILES),activity (max response),Potency
Cc1ncc(CO)c(C=O)c1O,-2.89% (inactive),
Fc1ccc(Cl)cc1-c1nc(Nc2ccncc2)c2nccnc2n1,-19.5% (inactive),
COc1ccc(C(=O)N2CCN(CC(=O)N3CCOCC3)CC2)cc1,8.16% (inactive),
O=C(O)C(O)Cc1ccc(O)c(O)c1 (stereo not given),-1.27% (inactive),
NC(=O)C1(N2CCCCC2)CCN(CCCN2c3ccccc3CCc3ccc(Cl)cc32)CC1,,20.6 µM (active)
O=C(O)c1ccc(OCCCOc2ccc(C(=O)O)cc2)cc1,5.44% (inactive),
CC(O)(P(=O)(O)O)P(=O)(O)O,14.2% (inactive),
Cc1cc(=O)n(-c2ccccc2)n1C,4.16% (inactive),
Cc1ccc(-c2ccccc2C#N)cc1,12.9% (inactive),
CCCCNc1ncc(-c2ccc(CN3CCOCC3)cn2)c(NC2CCC(O)CC2)n1 (stereo not given),-11.9% (inactive),
COc1cccc(OC)c1-c1cc(C(=O)NC2(C(=O)O)C3CC4CC(C3)CC2C4)nn1-c1ccnc2cc(Cl)ccc12 (stereo not given),-4.12% (inactive),
O=C1OC(CN2CCOCC2)CN1/N=C/c1ccc([N+](=O)[O-])o1 (stereo not given),-3.41% (inactive),
COc1cc(C(=O)NC2CCN(C)CC2)ccc1Nc1ncc2c(n1)N(C1CCCC1)CCC(=O)N2C(C)C,,25.1 µM (active)
O=C(O)CCCCC1CCSS1 (stereo not given),9% (inactive),
Nc1ncn([C@H]2C[C@H](O)[C@@H](CO)O2)c(=O)n1,-13% (inactive) and -6.12% (inactive),
CC(=O)CCCCn1c(=O)c2c(ncn2C)n(C)c1=O,7.09% (inactive),
O=C(O)CN(CCN(CC(=O)O)CC(=O)O)CCN(CC(=O)O)CC(=O)O,9.05% (inactive),
CC[C@]1(O)C[C@@H]2CN(CCc3c([nH]c4ccccc34)[C@@](C(=O)OC)(c3cc4c(cc3OC)N(C)[C@H]3[C@@](O)(C(=O)OC)[C@H](OC(C)=O)[C@]5(CC)C=CCN6CC[C@]43[C@@H]65)C2)C1,,25.9 nM (active) and 92 nM (active)
CC(=O)c1ccc(S(=O)(=O)NC(=O)NC2CCCCC2)cc1,9.54% (inactive),
CSc1ccc2c(c1)N(CCC1CCCCN1C)c1ccccc1S2 (stereo not given),,16.4 µM (active)
